According to the supplement of paper PMC12632987:

T1: USP38, Q8NB14
T1 chain: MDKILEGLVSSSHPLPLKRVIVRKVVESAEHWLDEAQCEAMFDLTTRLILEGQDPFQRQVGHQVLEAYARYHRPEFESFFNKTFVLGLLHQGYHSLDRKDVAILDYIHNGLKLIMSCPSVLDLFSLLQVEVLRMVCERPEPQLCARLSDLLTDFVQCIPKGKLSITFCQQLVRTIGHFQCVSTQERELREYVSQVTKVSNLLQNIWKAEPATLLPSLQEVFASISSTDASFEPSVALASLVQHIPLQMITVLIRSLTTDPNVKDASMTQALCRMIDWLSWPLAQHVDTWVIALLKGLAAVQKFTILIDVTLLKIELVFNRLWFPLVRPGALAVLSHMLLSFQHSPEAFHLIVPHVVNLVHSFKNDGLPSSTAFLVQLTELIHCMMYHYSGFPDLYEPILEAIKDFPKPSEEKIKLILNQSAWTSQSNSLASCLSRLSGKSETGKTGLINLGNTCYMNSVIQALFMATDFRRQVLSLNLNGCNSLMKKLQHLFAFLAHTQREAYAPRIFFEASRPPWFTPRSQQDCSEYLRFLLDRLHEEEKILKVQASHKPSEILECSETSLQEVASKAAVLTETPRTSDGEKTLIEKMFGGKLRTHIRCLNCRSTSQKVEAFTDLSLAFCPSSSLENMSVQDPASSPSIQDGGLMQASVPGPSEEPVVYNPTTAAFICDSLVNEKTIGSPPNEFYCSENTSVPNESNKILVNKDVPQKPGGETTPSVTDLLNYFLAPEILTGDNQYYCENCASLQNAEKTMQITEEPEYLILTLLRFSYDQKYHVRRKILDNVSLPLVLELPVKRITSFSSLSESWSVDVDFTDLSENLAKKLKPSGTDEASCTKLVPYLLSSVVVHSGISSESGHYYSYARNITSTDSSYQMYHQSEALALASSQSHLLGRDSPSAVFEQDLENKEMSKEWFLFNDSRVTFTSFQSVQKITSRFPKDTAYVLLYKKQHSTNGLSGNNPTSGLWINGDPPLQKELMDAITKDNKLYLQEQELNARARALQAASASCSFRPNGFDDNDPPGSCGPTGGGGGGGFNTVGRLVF

B1: usp_38_diff_out_18_31_437 (protein)
chain: SLREEAERVAEEARRLAEELKEKSKELKEAIKKGDKEKAEKLMEEMERLKEELGRAYLRLRDLAREDPSNRPLLKEVTKEANEAVDEYTEAEEAYFLFKA
B2: usp_38_diff_out_18_30_434 (protein)
chain: EEEDEETEEYIRNKLLEFTAESTRDLAERVRRRLPDSPRAREIARLLEEASELLKKRTPEALEEAARLLERALELAEADPRATDRLLTSLRGLLTVVKEL
B3: usp_38_diff_out_18_28_431 (protein)
chain: AEAAIQAKIDAAEKEMDALIDEYVKVATEGFLALDESDKGEELEAAINELADAVGAAAAAVNEMRRNRDDPAAVDAQLAKFNAAKKKAKEKIKEIKKLLK
B4: usp_38_diff_out_18_28_432 (protein)
chain: EEEEIKKLIEEAEKKMDELIDEYVKISTEGFLKINESDKGEELLEAINELADEVGKAAKAVNEMRKNRNDKEKVEEYLKKFEEAYKKAKEKIEEIKKLIE
B5: usp_38_diff_out_18_31_441 (protein)
chain: SLRERGREVAERAREAIRRLRELAERLLEAIKEGKREEAEELAKEMDEELVELGRAYQELRDLAREDPSLRPLLKEVEEEANEAIDLYNKAMEELFLFKS
B6: usp_38_diff_out_18_28_433 (protein)
chain: SLEANRALIAKYEAEADALIDEATKAATEGFLKYHENPDDEKLLEAINKLMDAVGKAAAAVRRMREHIHDPEAVAKYAKEFEKAKKEAEEKLKELKKLIK
B7: usp_38_diff_out_18_31_440 (protein)
chain: SLRERAERVREELERAAERMKRLAEELKEAIKAGDRERAERLMEEMDREMERLGRAYLELRDLAREDPSLRPLLKEAERRANEAVDAYTEAATAYHLFKA
B8: usp_38_diff_out_18_30_435 (protein)
chain: EEEDEETQKFIDEELRKILAESTEELAREVRRRLPDSPEAREIAELLEEASRLIKEGTPEALKKALEKLERALELLKKNPQAPDRLLTATAGMIEVLKEL
B9: usp_38_diff_out_18_31_442 (protein)
chain: SVVEEAKRVAKEALEAIEKLKKTIDELKKAIGKDPKKAEELLKKARELLKKFSELYLRLRDLRRQAPEQIRPLLEELEKKADEAIDKYEEAETAYFLAKA
B10: usp_38_diff_out_1_101_12 (protein)
chain: LEAELAKAREAFRAAVAEVEAVLEEAEALAKAAGDAARAARWARQLAAVRAWRADLERTLEEIAAQDLESALELAKAALENAKTLLAEAKAELAAYKAKL
B11: usp_38_diff_out_1_101_6 (protein)
chain: IEKELKKALEEFNKTLDETIKVYEEIEKLYKEMGNEEKAERAQRQRDALETYRKDTTAFIEELYKEDPESALELAKLALENAKTILKEAEKELKEVKAEK
B12: usp_38_diff_out_1_101_7 (protein)
chain: LEEELKKALEEFNETIDKAIKVYEEIAKLYKKMGKEEKAEKAERQRKALETWREDSTAFIEELAKEDLESALELAKLALENAKTILKEAEEELKKVKAEE
B13: usp_38_diff_out_1_101_4 (protein)
chain: MEERLEKAKKEIEEALEEIIKIYEETAKAAKAAGDEALAERWKRFAEAMRTYRESLERTLEELREQDLESALAFAEAALEVTKSLLKEAKEEAEKAKKAL
B14: usp_38_diff_out_18_30_436 (protein)
chain: SAEDEETERYIREALRKATAESLRELAERLERRLPDSPEAREIVALVREAARLLEEGTPEALAQAAALLRRALALLEADPRATDRELTALRGLLVVVEEL
B15: usp_38_diff_out_1_101_11 (protein)
chain: LEAELAAARAEFDAAAADLLAAARAALAEVKALGDAAAAARFARYLAAYESFIADTRRTADEIAEQDKESAIEFLKAATENLRTLKEEVEAELARIKAKL
B16: usp_38_diff_out_1_101_8 (protein)
chain: LEEELEKALKEFNETIEKAMEAWKEIAKIYKELGNEEKAEKAERQLAALESYKKEHTKFIEELKKEDLESALELAKLSLKNAKSILKEAEERLKKAKALK

Target: T1, USP38, Q8NB14
Experiment: median log2 fold change of GCK-ALFA target abundance (FLAG IP / Myc IP barcode read proportion) (log2 ratio); each designed protein is fused to an ALFA-tag nanobody in HEK293 cells to bring the named protein to FLAG-tagged glucokinase (GCK); Myc marks an untargeted standard; higher = target protein stabilised (more abundant)
Settings: target protein: 3xFLAG-MCP-GCK-ALFA reporter; HEK293 landing pad (RPLP)
Summary of the method: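 HEK293 landing-pad cells received a recombined binder library fused to the ALFA nanobody and were induced with 2 μg mL^−1 doxycycline, then transfected with a plasmid encoding a FLAG-tagged target and a Myc-tagged standard. Lysates were collected after 48 h for anti-FLAG and anti-Myc immunoprecipitation, and the circular RNA barcodes were reverse transcribed, amplified and sequenced. Target abundance for each binder is the median log2 ratio of FLAG to Myc barcode read proportions. Barcodes had to reach a proportion of at least 10^−7 in both replicates, each binder needed at least 3 barcodes per replicate, a pseudocount of 10^−6 was applied, and the two replicates were pooled.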
B1 was tested, and the “median log2 fold change” value was -1.39. For B2, the “median log2 fold change” value was -0.134. With B3 the “median log2 fold change” value was -0.437. In the case of B4, the “median log2 fold change” value is reported as -0.257. For B5, the “median log2 fold change” value was -0.642. In the case of B6, the “median log2 fold change” value is reported as 0.116. B7 was tested, and the “median log2 fold change” value was -0.671. B8 was tested, and the “median log2 fold change” value was 0.231. B9 was tested, and the “median log2 fold change” value was -0.788. With B10 the “median log2 fold change” value was -0.00433. With B11 the “median log2 fold change” value was -0.129. In the case of B12, the “median log2 fold change” value is reported as -0.366. In the case of B13, the “median log2 fold change” value is reported as -0.644. With B14 the “median log2 fold change” value was 0.0576. B15 was tested, and the “median log2 fold change” value was -0.315. For B16, the “median log2 fold change” value was 0.118.
